Source: PubChem BioAssay
Activity calls are given as the source filed them.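 Rule for the calls, unless noted: active = compounds that lower viability of the colon cancer cells in the luminescence readout, with no numeric limit stated; inactive = the rest.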

Columns and labels:
[1] = Wnt pathway potentiators raising nuclear beta-catenin – imaging, WNT3A-conditioned medium, mouse C2C12, NPC library, primary screen (AID 1117326; in the data active = nuclear beta-catenin stimulation mostly above about 4.2%, no sharp cut-off; inactive = mostly below about 10%; note: reference of the scale not given here); details: stronger effect = higher value
[2] = stimulators of insulin release from INS-1E, primary screen, cell-based, 5 mM glucose, NPC library (AID 1117329;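 active = compound raises insulin release from rat beta cells at 5 mM glucose, no numeric limit stated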; note: reference of the scale not given here); details: rat INS-1E insulin secretion, at 10 µM, stronger effect = higher value
[3] = growth inhibition of GSK3B-pretreated HCT116 cells – cell-based, CellTiter-Glo, 0.2 to 20 µM (AID 1117336;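 active = compounds lowering colon cancer cell viability after pretreatment blocking the GSK3B kinase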); details: HCT116 viability after GSK3B inhibitor, at 20 µM, stronger effect = higher value
[4] = inhibition of endothelial tube formation, primary screen, imaging, VEGF stimulated, CD31 staining, tube area, NPC library (AID 1117340;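 active = compound that reduces growth-factor-driven endothelial tube area in a mixed cell culture, no cutoff stated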); details: VEGF-stimulated ADSC/ECFC co-culture, at 10 µM, stronger effect = higher value
[5] = GLP1 release stimulators, primary, NCI-H716, NPC library (AID 1117341;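 active = compound raises GLP1 secretion from the human gut endocrine cells, with no numeric limit stated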; note: reference of the scale not given here); details: NCI-H716 cells, at 10 µM, stronger effect = higher value
[6] = HCT116 colon cancer cell growth inhibition, primary screen, CellTiter-Glo luminescence, NPC library (AID 1117342;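 active = compounds that lower survival of HCT116 colon cancer cells in the luminescence readout, no numeric limit stated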); details: at 20 µM (top of the series)
[7] = reduced SW480 viability measured with CellTiter-Glo, NPC library, primary (AID 1117343); details: CellTiter-Glo luminescence; at 20 µM (top of the series)
[8] = NPC library primary testing for decreased DLD-1 cell viability via CellTiter-Glo (AID 1117346;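 active = compounds that lower survival of DLD-1 colon cancer cells in the luminescence readout, no cutoff given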); details: DLD-1 viability, CellTiter-Glo luminescence; at 20 µM (top of the series)

SMILES	nuclear beta-catenin stimulation ([1]; at 10 µM)	nuclear beta-catenin stimulation ([1]; stimulation, at 2 µM)	insulin secretion stimulation [2]	viability decrease [3]	tube area decrease [4]	GLP1 secretion stimulation [5]	inhibition of viability [6]	viability decrease (inhibition) [7]	viability decrease (inhibition) [8]
OC(C#CCN1CCCC1)(c1ccccc1)c1ccccc1	1.6% (inactive)	0.1%	4.7% (inactive)	20.5% (inactive)	11.1% (inactive)	5.5% (inactive)	21.4% (inactive)	9.7% (inactive)	-4.2% (inactive)
CN[C@@H]1[C@H](O)[C@H](O[C@@H]2[C@H](O)[C@@H](O[C@H]3O[C@H]([C@@H](C)NC)CC[C@H]3N)[C@@H](N)C[C@H]2N)OC[C@]1(C)O	-0.1% (inactive)	-0.4%	1.1% (inactive)	7.9% (inactive)	0.9% (inactive)	2.8% (inactive)	6.73% (inactive)	29.9% (inactive)	-5.6% (inactive)
N#C/C(=C1\SCC(c2ccccc2Cl)S1)n1ccnc1 (stereo not drawn)	2% (inactive)	2.6%	-2.4% (inactive)	13.1% (inactive)	21.9% (inactive)	0.1% (inactive)	21.7% (inactive)	85.4% (active)	35.2% (inactive)
CN[C@@H]1[C@@H](O)[C@@H](O[C@@H]2[C@H](O)[C@H](O[C@H]3OC(CN)=CC[C@H]3N)[C@@H](N)C[C@H]2N)OCC1(C)O (stereo partly drawn)	3.9% (inactive)	5.2%	0.6% (inactive)	-9.1% (inactive)	0.1% (inactive)	2.9% (inactive)	-0.03% (inactive)	-9.1% (inactive)	-8.2% (inactive)
O=C(O)CCCC[P+](c1ccccc1)(c1ccccc1)c1ccccc1	-2.3% (inactive)	-0.2%	3.5% (inactive)	-11% (inactive)	7.8% (inactive)	2.8% (inactive)	-8.2% (inactive)	-3.6% (inactive)	2.9% (inactive)
O=C1CC(c2ccc(Cl)cc2)CC(=O)N1	-1.1% (inactive)	-2.3%	1.8% (inactive)	2.1% (inactive)	-4.2% (active)	3.8% (inactive)	20.4% (inactive)	-4.9% (inactive)	6.7% (inactive)
Cc1cccc(C)c1NC(=O)CN1CCCCCC1	-2% (inactive)	0.1%	1.9% (inactive)	-6.6% (inactive)	-7.7% (inactive)	-1% (inactive)	-16.3% (inactive)	23.3% (inactive)	-8.2% (inactive)
O=C(O)c1[nH]n(-c2ccc(S(=O)(=O)O)cc2)c(=O)c1N=Nc1ccc(S(=O)(=O)O)cc1	1.7% (inactive)	-1.1%	2.7% (inactive)	-3.9% (inactive)	-8.4% (inactive)	-3% (inactive)	4.2% (inactive)	-14% (inactive)	6.5% (inactive)
CC(=O)O[C@H]1CC[C@@]2(C)C(=CC[C@@H]3[C@@H]2CC[C@]2(C)C(C(C)=O)=CC[C@@H]32)C1	3.7% (inactive)	0.6%	0.2% (inactive)	48% (inactive)	9.9% (inactive)	-2% (inactive)	25.8% (inactive)	60.1% (active)	14.9% (inactive)
CCCCCCCCCCCCOCCOCCOCCOCCOCCOCCOCCOCCOCCO	3.9% (inactive)	1.9%	0.8% (inactive)	78.1% (active)	47.8% (active)	33.5% (active)	96.8% (active)	124% (active)	104% (active)
Cc1cccc(OCC(O)CNC(C)(C)C)c1C (stereo not drawn)	-0.4% (inactive)	0.2%	1% (inactive)	-0.4% (inactive)	18.2% (inactive)	-1% (inactive)	23.8% (inactive)	24.5% (inactive)	8.8% (inactive)
N[C@H](C(=O)O)[C@@H](O)c1ccc(O)c(O)c1	0.1% (inactive)	0%	11.2% (inactive)	31.7% (inactive)	1.4% (inactive)	-4.8% (inactive)	6.7% (inactive)	21.5% (inactive)	2.8% (inactive)
O=C1CCC(=O)N1CO	-2.4% (inactive)	-0.7%	3.1% (inactive)	-0.6% (inactive)	-5.1% (inactive)	-1.4% (inactive)	1.8% (inactive)	9.6% (inactive)	-2.7% (inactive)
CCOC(=O)C(O)c1ccccc1 (stereo not drawn)	1.9% (inactive)	9.6%	0% (inactive)	-1.8% (inactive)	-9.7% (inactive)	0.1% (inactive)	1.4% (inactive)	-10% (inactive)	-2.3% (inactive)
COc1ccccc1OCC1CNC(=O)O1 (stereo not drawn)	-2% (inactive)	0.2%	0.9% (inactive)	-16.8% (inactive)	-6.7% (inactive)	-1.6% (inactive)	4.4% (inactive)	15.3% (inactive)	-2.8% (inactive)
CC(=O)c1ccc(OCC(=O)N2CCCCC2)cc1	1.1% (inactive)	-0.3%	0.25% (inactive)	7.4% (inactive)	7% (active)	0.7% (inactive)	-3.4% (inactive)	-3.6% (inactive)	-2.8% (inactive)

SMILES	nuclear beta-catenin stimulation ([1]; at 10 µM)	nuclear beta-catenin stimulation ([1]; stimulation, at 2 µM)	insulin secretion stimulation [2]	viability decrease [3]	tube area decrease [4]	GLP1 secretion stimulation [5]	inhibition of viability [6]	viability decrease (inhibition) [7]	viability decrease (inhibition) [8]
CO[C@@H]1[C@@H](O[C@@H]2O[C@H](C)[C@@H](O[C@H]3C[C@@](C)(O)[C@@H](O)[C@H](C)O3)[C@H](N(C)C)[C@H]2O)[C@@H](CC=O)C[C@@H](C)[C@@H](O[C@@H]2CC[C@H](N(C)C)[C@@H](C)O2)/C=C/C=C/C[C@@H](C)OC(=O)C[C@H]1OC(C)=O	-0.1% (inactive)	-1.2%	3.3% (inactive)	0.2% (inactive)	3% (inactive)	9.9% (inactive)	23.2% (inactive)	59.8% (active)	18.7% (inactive)
C[N+]1(CC2COC(c3ccccc3)(C3CCCCC3)O2)CCCCC1 (stereo not drawn)	-2.3% (inactive)	-1.4%	5% (inactive)	-13.4% (inactive)	10.1% (inactive)	-2.3% (inactive)	28.7% (inactive)	7.6% (inactive)	3.2% (inactive)
CCOc1c(N2CCOCC2)cnn(C)c1=O	-0.3% (inactive)	4.4%	1.5% (inactive)	-36.6% (inactive)	4.1% (inactive)	0.1% (inactive)	11.2% (inactive)	7.7% (inactive)	-14.1% (inactive)
Cn1c(=O)c2[nH]c(Br)nc2n(C)c1=O	0.6% (inactive)	2%	0.9% (inactive)	2.55% (inactive)	10.2% (inactive)	1.1% (inactive)	-3.7% (inactive)	-17.4% (inactive)	-0.15% (inactive)
CCOc1ccc(S(=O)(=O)O)c2cccnc12	-0.1% (inactive)	0.5%	6% (inactive)	-10.2% (inactive)	-5.5% (inactive)	-3.3% (inactive)	-0.3% (inactive)	1.9% (inactive)	0.1% (inactive)
CCCc1ccc(C(=O)O)cc1	-2% (inactive)	2.4%	0.6% (inactive)	-19.9% (inactive)	0.8% (inactive)	1.1% (inactive)	7.9% (inactive)	12.9% (inactive)	11.8% (inactive)
C[C@@H](O)[C@H]1C(=O)N2C(C(=O)O)=C([C@H]3CCCO3)S[C@H]12	0.5% (inactive)	0.5%	-1.8% (inactive)	13.8% (inactive)	-11.6% (inactive)	1.1% (inactive)	3.4% (inactive)	34.6% (inactive)	11.2% (inactive)
Cc1ccc(C(C)OC(=O)C2(C)CCC(C(=O)O)C2(C)C)cc1 (stereo not drawn)	-0.2% (inactive)	-2.1%	2.1% (inactive)	-5% (inactive)	-0.8% (inactive)	0.6% (inactive)	0.3% (inactive)	-11.8% (inactive)	14.4% (inactive)
Cc1c(C(=O)NCCO)[n+](=O)c2ccccc2n1[O-]	5% (inactive)	3%	-1.6% (inactive)	-6.4% (inactive)	14% (inactive)	-0.4% (inactive)	0.3% (inactive)	-17.1% (inactive)	-6.2% (inactive)
C#C[C@]1(O)CC[C@@H]2[C@@H]3CCC4=CCCC[C@@H]4[C@H]3C(=C)C[C@@]21CC	1% (inactive)	-0.9%	-1.9% (inactive)	99.1% (active)	55.3% (active)	-7.2% (inactive)	99% (active)	102% (active)	101% (active)
CCOC(=O)NNc1ccc(N(CC)CC(C)O)nn1 (stereo not drawn)	-1.1% (inactive)	0.1%	0.3% (inactive)	-1% (inactive)	-17.2% (inactive)	1.1% (inactive)	6.1% (inactive)	2.6% (inactive)	1% (inactive)
CNC(=O)CN(CCN(CCN(CC(=O)[O-])CC(=O)NC)CC(=O)[O-])CC(=O)[O-].O.[Gd+3]	1.4% (inactive)	-0.1%	0.2% (inactive)	38.3% (inactive)	18.9% (inactive)	-4.4% (inactive)	25.4% (inactive)	30.9% (inactive)	3.8% (inactive)
Oc1cn2c(n1)Nc1ccc(Cl)c(Cl)c1C2	0.1% (inactive)	2.5%	0.6% (inactive)	-54.9% (inactive)	40.1% (active)	4.1% (inactive)	-2.2% (inactive)	-21.9% (inactive)	-16.9% (inactive)
Cc1ccc(S(=O)(=O)NC(=O)NC2CCCCC2)cc1	0.6% (inactive)	0.3%	26.7% (active)	-13% (inactive)	-13.1% (inactive)	-5.7% (inactive)	0.6% (inactive)	17.6% (inactive)	-1.8% (inactive)
O=C(O)/C=C\C(=O)O	1.1% (inactive)	1.9%	2.7% (inactive)	-27.8% (inactive)	-3.6% (inactive)	-3.8% (inactive)	4.1% (inactive)	33.2% (inactive)	-11% (inactive)
CCN(CC)CCOc1ccccc1C(=O)CCc1ccccc1	-0.8% (inactive)	-1.7%	70% (active)	14.5% (inactive)	0.9% (inactive)	5.2% (inactive)	61.9% (active)	50.7% (active)	23.2% (inactive)
